Measurements from the supplement of paper PMC11732987, “Enantioselective OTUD7B fragment discovery through chemoproteomics screening and high-throughput optimisation” (Communications Chemistry, 2025).
Values without a mark were called inactive.

Tests used:
Assay in all cases: log2 ratio of Biotin-Ahx-Ub-VS probe labelling (fragment/DMSO); higher = less target engagement (more negative = stronger competition), active = hit call of the paper (q ≤ 0.05, log2 ratio ≤ -1)
Conditions in all cases: compound concentration: 200 uM; treatment time: 3 h
ALG13 = target: T1, ALG13 (UniProt Q9NP73)
T1 sequence (whole entry): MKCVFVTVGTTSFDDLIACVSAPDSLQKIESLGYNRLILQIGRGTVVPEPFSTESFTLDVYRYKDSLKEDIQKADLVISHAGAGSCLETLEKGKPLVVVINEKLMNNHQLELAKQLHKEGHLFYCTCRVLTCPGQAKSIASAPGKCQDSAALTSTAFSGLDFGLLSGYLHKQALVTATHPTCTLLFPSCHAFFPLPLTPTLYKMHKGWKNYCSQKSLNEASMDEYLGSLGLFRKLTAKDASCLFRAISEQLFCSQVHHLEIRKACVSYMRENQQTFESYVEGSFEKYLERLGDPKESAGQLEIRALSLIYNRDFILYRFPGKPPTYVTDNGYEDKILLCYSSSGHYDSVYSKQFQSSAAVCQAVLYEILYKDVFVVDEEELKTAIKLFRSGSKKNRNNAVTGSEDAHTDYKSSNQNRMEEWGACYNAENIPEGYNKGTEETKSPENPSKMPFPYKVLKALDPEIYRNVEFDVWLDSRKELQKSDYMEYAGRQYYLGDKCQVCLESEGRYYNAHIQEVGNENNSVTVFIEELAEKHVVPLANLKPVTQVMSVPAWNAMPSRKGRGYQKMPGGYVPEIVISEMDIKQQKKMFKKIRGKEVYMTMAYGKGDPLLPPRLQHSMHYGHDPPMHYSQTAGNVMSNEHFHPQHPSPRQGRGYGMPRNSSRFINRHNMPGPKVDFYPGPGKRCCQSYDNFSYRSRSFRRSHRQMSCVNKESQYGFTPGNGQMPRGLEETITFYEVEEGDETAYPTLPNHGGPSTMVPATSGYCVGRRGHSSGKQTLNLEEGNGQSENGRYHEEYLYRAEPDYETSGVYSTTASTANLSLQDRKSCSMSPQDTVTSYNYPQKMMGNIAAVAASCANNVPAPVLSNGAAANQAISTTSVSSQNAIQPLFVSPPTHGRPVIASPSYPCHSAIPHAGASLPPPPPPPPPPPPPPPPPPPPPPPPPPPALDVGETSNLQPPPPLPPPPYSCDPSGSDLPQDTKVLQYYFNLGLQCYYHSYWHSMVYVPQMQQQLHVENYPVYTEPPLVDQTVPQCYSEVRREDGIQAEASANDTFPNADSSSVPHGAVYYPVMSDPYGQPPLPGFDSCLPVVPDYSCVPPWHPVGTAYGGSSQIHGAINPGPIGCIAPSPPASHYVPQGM
Summary of the method: (§1)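 Global-median-normalised Spectronaut label-free quantities were compared by unpaired t-test, and values are average log2 ratios of fragment over vehicle. Only proteins with ≥2 unique peptides were used. HEK293T lysate (495 µg per sample) was treated in triplicate with fragment at 200 µM or vehicle for 3 h and then with Biotin-Ahx-Ub-VS at 0.5 µM final for 1 h. Labelled DUBs were then NeutrAvidin-enriched, digested with LysC and trypsin, and run by diaPASEF LC-MS/MS.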

ATXN3 = ATXN3 (UniProt P54252)
Summary of the method: as §1

BAP1 = target: T2, BAP1 (UniProt Q92560)
T2 sequence (whole entry): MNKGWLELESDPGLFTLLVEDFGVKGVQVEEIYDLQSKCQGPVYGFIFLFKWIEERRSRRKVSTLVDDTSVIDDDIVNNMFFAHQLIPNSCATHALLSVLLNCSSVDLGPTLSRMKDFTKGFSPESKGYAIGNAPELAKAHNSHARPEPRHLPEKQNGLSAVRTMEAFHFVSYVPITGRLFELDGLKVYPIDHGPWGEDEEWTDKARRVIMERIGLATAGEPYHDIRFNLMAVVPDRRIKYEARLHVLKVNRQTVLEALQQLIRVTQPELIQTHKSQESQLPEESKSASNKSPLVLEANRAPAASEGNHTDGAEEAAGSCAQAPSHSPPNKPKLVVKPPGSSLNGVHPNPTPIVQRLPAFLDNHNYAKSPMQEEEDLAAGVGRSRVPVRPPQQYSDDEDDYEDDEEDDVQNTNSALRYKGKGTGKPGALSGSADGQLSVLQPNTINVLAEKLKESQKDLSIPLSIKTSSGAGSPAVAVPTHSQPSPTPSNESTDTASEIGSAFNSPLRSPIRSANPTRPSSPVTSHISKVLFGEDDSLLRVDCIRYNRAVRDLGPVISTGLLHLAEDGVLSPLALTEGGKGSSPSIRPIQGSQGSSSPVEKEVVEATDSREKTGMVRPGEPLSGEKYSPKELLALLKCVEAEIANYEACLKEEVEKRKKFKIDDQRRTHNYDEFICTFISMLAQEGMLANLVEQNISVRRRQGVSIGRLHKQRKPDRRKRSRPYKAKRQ
Summary of the method: as §1

EIF3F = EIF3F (UniProt O00303)
Summary of the method: as §1

EIF3H = EIF3H (UniProt O15372)
Summary of the method: as §1

FAM105A = target: T3, FAM105A (UniProt Q9NUU6)
T3 sequence (whole entry): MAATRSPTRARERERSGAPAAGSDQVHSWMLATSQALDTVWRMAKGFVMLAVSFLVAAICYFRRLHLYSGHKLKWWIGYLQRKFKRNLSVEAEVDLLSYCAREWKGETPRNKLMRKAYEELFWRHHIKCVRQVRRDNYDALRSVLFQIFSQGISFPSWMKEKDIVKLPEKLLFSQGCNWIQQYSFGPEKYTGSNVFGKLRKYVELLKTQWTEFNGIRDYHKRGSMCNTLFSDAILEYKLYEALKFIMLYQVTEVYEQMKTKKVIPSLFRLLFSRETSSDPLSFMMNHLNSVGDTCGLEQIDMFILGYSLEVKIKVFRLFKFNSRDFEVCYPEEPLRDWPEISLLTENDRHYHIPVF
Summary of the method: as §1

OTUB1 = OTUB1 (UniProt Q96FW1)
Summary of the method: as §1

OTUD4 = target: T4, OTUD4 (UniProt Q01804)
T4 sequence (whole entry): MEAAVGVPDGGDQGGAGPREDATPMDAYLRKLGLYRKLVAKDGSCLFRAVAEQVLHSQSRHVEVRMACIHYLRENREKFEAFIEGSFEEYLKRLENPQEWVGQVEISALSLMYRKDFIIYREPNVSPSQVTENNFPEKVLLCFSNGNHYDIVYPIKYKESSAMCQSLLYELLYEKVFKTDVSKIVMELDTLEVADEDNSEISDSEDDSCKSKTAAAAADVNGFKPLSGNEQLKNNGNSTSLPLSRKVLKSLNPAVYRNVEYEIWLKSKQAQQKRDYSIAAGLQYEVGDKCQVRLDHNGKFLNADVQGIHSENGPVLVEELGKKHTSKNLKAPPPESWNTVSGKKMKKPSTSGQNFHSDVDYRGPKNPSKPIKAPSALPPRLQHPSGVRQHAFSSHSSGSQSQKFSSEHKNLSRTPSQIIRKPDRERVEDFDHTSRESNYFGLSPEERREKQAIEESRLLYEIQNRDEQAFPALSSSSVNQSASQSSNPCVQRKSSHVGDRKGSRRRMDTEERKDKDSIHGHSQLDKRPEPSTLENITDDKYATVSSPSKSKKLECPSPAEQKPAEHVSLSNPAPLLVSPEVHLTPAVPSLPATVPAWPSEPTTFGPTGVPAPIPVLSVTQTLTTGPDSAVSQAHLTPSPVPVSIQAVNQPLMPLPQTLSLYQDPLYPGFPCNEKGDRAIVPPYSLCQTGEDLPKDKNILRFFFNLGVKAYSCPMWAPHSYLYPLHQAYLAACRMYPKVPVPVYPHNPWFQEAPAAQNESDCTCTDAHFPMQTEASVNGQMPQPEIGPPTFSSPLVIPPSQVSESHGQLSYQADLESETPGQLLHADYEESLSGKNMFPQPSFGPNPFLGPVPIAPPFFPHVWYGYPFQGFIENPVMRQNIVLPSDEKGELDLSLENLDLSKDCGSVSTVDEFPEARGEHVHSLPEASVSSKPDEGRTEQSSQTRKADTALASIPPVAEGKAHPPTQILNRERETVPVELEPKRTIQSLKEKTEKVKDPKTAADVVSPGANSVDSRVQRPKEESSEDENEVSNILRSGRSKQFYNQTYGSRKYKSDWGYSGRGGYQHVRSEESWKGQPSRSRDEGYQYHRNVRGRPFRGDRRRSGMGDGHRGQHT
Summary of the method: as §1

OTUD5 = target: T5, OTUD5 (UniProt Q96G74)
T5 sequence (whole entry): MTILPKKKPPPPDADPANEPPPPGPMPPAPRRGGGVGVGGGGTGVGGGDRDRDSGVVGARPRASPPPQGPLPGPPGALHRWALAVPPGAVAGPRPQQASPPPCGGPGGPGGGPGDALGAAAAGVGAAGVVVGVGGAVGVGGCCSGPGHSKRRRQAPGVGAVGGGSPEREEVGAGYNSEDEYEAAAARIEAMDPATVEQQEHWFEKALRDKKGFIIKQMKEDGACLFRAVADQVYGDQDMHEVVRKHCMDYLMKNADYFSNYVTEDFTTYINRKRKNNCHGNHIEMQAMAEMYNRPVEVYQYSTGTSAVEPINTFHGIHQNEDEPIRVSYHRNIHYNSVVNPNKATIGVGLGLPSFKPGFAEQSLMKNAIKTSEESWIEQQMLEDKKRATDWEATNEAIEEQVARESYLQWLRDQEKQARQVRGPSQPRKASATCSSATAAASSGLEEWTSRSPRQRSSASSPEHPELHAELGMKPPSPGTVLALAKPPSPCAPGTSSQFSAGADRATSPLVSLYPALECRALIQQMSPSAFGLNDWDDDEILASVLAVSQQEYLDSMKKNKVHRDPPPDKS
Summary of the method: as §1

Sequence of OTUB1 (Q96FW1 whole entry): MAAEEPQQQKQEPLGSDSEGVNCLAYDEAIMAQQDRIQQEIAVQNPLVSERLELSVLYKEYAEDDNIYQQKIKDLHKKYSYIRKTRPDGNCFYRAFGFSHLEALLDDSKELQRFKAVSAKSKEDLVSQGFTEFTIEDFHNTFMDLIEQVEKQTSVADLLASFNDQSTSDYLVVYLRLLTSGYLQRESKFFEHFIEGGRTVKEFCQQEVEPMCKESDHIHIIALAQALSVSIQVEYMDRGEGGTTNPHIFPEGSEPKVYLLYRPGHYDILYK
Sequence of ATXN3 (P54252 whole entry): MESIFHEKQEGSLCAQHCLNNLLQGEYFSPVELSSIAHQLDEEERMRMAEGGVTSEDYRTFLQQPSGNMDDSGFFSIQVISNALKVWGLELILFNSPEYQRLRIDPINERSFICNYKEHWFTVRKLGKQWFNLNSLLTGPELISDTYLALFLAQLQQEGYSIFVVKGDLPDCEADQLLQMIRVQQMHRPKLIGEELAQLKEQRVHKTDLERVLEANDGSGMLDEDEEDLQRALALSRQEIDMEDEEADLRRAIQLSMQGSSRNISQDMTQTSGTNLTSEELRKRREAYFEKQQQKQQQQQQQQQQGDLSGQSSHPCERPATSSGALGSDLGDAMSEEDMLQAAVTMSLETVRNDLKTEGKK
Sequence of EIF3H (O15372 whole entry): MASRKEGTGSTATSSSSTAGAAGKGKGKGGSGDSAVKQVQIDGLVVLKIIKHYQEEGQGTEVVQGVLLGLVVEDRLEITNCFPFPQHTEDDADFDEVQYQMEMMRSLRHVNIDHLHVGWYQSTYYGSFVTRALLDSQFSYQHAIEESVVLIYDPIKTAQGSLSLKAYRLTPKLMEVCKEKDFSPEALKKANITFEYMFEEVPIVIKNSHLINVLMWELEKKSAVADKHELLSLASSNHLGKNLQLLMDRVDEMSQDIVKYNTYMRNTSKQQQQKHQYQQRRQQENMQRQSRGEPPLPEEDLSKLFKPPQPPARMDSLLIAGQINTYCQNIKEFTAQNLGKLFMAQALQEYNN
Sequence of EIF3F (O00303 whole entry): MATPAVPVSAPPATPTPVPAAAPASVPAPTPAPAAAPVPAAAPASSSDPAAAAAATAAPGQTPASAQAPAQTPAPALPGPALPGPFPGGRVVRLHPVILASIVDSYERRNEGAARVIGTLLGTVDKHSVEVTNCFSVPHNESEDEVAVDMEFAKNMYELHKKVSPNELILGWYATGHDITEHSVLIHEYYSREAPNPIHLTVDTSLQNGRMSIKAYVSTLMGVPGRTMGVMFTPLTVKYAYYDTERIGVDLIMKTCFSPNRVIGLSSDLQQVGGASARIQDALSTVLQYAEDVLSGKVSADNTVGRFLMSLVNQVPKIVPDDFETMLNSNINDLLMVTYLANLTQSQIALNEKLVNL

## O=C(CCl)Nc1cc(Cl)ccc1-n1cncn1
ALG13
  log2 ratio of Biotin-Ahx-Ub-VS probe labelling: 0.0898
ATXN3
  log2 ratio of Biotin-Ahx-Ub-VS probe labelling: -0.881
BAP1
  log2 ratio of Biotin-Ahx-Ub-VS probe labelling: -3 (active)
EIF3F
  log2 ratio of Biotin-Ahx-Ub-VS probe labelling: -0.457
EIF3H
  log2 ratio of Biotin-Ahx-Ub-VS probe labelling: 0.376
FAM105A
  log2 ratio of Biotin-Ahx-Ub-VS probe labelling: 0.14
OTUB1
  log2 ratio of Biotin-Ahx-Ub-VS probe labelling: -0.487
OTUD4
  log2 ratio of Biotin-Ahx-Ub-VS probe labelling: -0.779
OTUD5
  log2 ratio of Biotin-Ahx-Ub-VS probe labelling: -1.05 (active)
